Hits are enriched below; roughly 8.6% of the tested compounds scored in any of these assays.
LASV entry inh: inhibitors of Lassa virus binding or entry into cells; Lassa virus pseudotyped entry inhibition, cell-based qHTS; Potency, µM (titrated, usually from 49.2 µM), for the others: at the highest dose activity change, negative = inhibition, actives largely listed as inhibitors; 4.1% of 18,000 active; AID 720533
MARV entry inh: inhibitors of Marburg virus binding or entry into cells. 6.5% of 18,000 active. Potency, µM (series often up to 49.2 µM), for the others: top-dose activity change, negative = inhibition, actives largely listed as inhibitors. AID 720532. Marburg virus pseudotype entry/binding inhibition, cell-based
Active calls of the source: *; ? = inconclusive; . = not tested or not shown; ! = repeats disagree; [ ] = dose if it differs, or a comment. The call rests on the fitted dose curve; tested in HEK293 cells. On the % scale 0 is the no-effect control and ±100 the full control effect; potency means the concentration at half of the fitted maximal effect.

SMILES | LASV entry inh | MARV entry inh
CC[n+]1c(/C=C/N(C)c2ccccc2)n(-c2ccccc2)c2ccc(-c3nc4ccccc4s3)cc21 | 3.2µM* | 2µM*
C[C@@H]([C@H](O)c1ccc(O)cc1)N1CCC(Cc2ccccc2)CC1 | -8% | ?
C#CC[C@@]1(C(=O)OC)C=C[C@@H](C)[C@H](c2ccccc2Br)N1C(=O)C(F)(F)F | 13%[8.59 µM] | -2%[8.59 µM]
COc1cc(C/C=C/c2ccccc2)c(OC)cc1O | -9% | 4%
CCCCCCN1C[C@@H](O)[C@H](n2cc(C3CC3)nn2)C[C@H]1c1ccc(C)cc1 | . | -49%
CO/C=C(/C(=O)OC)c1ccccc1Oc1cc(Oc2ccccc2C#N)ncn1 | 22µM* | 28µM*
C[C@@H](C1[C@@H](O)CC2C3C=CC4C[C@@H](O)CC[C@]4(C)[C@H]3CC[C@@]21C)[C@@H]1CCCCN1 (some centres undefined) | 6% | 11µM*
O=C1[C@@H]2CSCCS(=O)(=O)N2C(=O)N1c1ccccc1 | -3% | 27%
CC1=C(/C=C/C(C)=C/C=C/C(C)=C/C=C/C=C(C)/C=C/C=C(C)/C=C/C(=O)[C@]2(C)CC(O)CC2(C)C)C(C)(C)CC(O)C1 (some centres undefined) | 6% | 8%
COC(=O)C1=C2CCO[C@@H]2[C@H]2[C@@H](C)[C@H](OC)c3ccccc3[C@H]12 | -24%[8.59 µM] | 0%[8.59 µM]
NC(=O)c1cccc(Nc2nccc(Nc3cccc(F)c3)n2)c1 | 32% | -60%
COc1ccc([C@]23Cc4ccccc4[C@H](O2)C2=C(CC(C)(C)CC2=O)O3)cc1 | -3%[8.59 µM] | 6%[8.59 µM]
CC(C)(Cc1c[nH]c2ccccc12)NCC(O)COc1ccccc1C#N (centres undefined) | ? | 7.9µM*
CCCCCCCCCC(=O)O[C@H]1CC[C@H]2[C@@H]3CCC4=CC(=O)CC[C@]4(C)[C@H]3CC[C@]12C | -9% | 19%
CN[C@@H](C)Cc1ccccc1 | -9%[107 µM] | 1%[107 µM]
CC(C)OC(=O)[C@H](C)NC(=O)N1CCc2nc(COc3ccccc3)c3c(c2C1)CO[C@@H](C)C3 | -31%[8.59 µM] | -36%[8.59 µM]
CCN1C(=NCc2ccc(OC)cc2)NC(c2ccccc2)C(C(=O)OC)=C1C (centres undefined) | 10%[8.59 µM] | -22%[8.59 µM]
CC1=C[C@@H](C)OC2(C1)C(=O)N(Cc1ccc(Br)cc1)c1cccc(Br)c12 (some centres undefined) | -2%[8.59 µM] | 4%[8.59 µM]
COc1ccc(/C=C/C(=O)CC(=O)/C=C/c2cccc(O)c2OC)cc1O | 10µM* | 8.9µM*
C[C@@H]1CC([C@H](O)CC2CC(=O)NC(=O)C2)C(=O)[C@@H](C)C1 (some centres undefined) | 1µM* | ?
C=C(C)C(=O)OC[C@@H]1CN2[C@H](c3ccc(Br)cc3)[C@H](C)CC[C@H]2C(=O)O1 | 11%[8.59 µM] | 46%[8.59 µM]
COc1ccc2c(c1OC)CN1CCc3cc4c(cc3C1C2)OCO4 (centres undefined) | 6%[17.8 µM] | 2%[17.8 µM]
CCCCCCCCc1[se]c2ccccc2c1I | 4% | 1%
C=CC(C1=CC(=O)C(OC)=C(OC)C1=O)c1ccccc1 (centres undefined) | ? | 14µM*
CCN(CC)C(=O)c1cc(S(=O)(=O)Cc2ccccc2)c(N2CCC(c3ccccc3)CC2)cc1N(CC)CCN(C)C | 14µM* | 5µM*
SMILES | LASV entry inh | MARV entry inh
COC1=C[C@@H](C(=O)N[C@H]2CCCC[C@H]2NC(C)=O)[C@]2(C)Cc3ccccc3[C@H]2CC1=O | 6%[8.59 µM] | ?
CCOC(=O)C1(c2ccccc2)CCN(CCC(C#N)(c2ccccc2)c2ccccc2)CC1 | 7.9µM* | 2.5µM*
COC(=O)CC1C2(C)CC34OC5(C)O[C@@]6(C7/C(=C(/OC)C(C)C)C(=O)OC(c8ccoc8)[C@@]7(C)C(OC(=O)C(C)C)C(OC)[C@]6(O5)[C@@]13C)C(OC)[C@]4(OC)C2OC(C)=O (some centres undefined) | ? | 7.1µM*
C=CC[C@@H]1C=C[C@H](ON=C[C@@H](N[S+](=O)([O-])c2ccc(C)cc2)[C@H](C)C=CCC(=O)OC)[C@H](CO)O1 | -27%[8.59 µM] | -14%[8.59 µM]
O=C(NCc1ccccc1)c1ccc(-c2ccccc2C(F)(F)F)o1 | 11µM* | 34%
CCc1cc2c(nc1CC)CCN(CCC(C)=NO[C@@H](C)CN1CCCc3nc(C)c(C)cc31)C2 | -10%[8.59 µM] | -24%[8.59 µM]
COc1ccc2c(c[n+](C)c3c4cc5c(cc4ccc23)OCO5)c1OC | 10µM* | 4.5µM*
CCCCCCCCCCOCC(O)CN (centres undefined) | 32µM* | ?
COCCN1C(=O)N(C)C(c2ccccc2)C(C(C)=O)=C1C (centres undefined) | -18%[8.59 µM] | ?
COc1ccc(COC(=O)NN=C2C[C@@H](O)[C@@H](O)[C@@H]3[C@H]4C(=O)N(Cc5ccccc5)C(=O)[C@@H]4CC[C@@H]23)cc1 | ? | -25%[8.59 µM]
COc1ccc(O[C@@H]2[C@H](O)CO[C@@H]2C=CC#Cc2ccccc2)cc1 | -28%[8.59 µM] | 8%[8.59 µM]
CN(C)CCOc1ccccc1Cc1ccccc1 | 10% | ?
CCCCCCCCCCCCCCCC[n+]1ccccc1 | 22µM* | 13µM*
CCCCC/C=C\C/C=C\C/C=C\C/C=C\CCCC(=O)N(Cc1ccc(O)c(Cl)c1)Cc1ccc(O)c(Cl)c1 | 0.079µM* | ?
O=C(Nc1n[nH]c2nc(-c3ccco3)c(Br)cc12)C1CC1 | 66% | ?
c1cc(CN2CCCCC2)cc(OCCCNc2nc3ccccc3s2)c1 | ? | 16µM*
CC(=O)OC[C@H]1O[C@@H](ON=C2C[C@@H](O)[C@@H](O)[C@@H]3[C@H]4C(=O)N(Cc5ccccc5)C(=O)[C@@H]4CC[C@@H]23)[C@H](OC(C)=O)[C@@H](OC(C)=O)[C@H]1OC(C)=O | 21%[8.59 µM] | -9%[8.59 µM]
CCCC[C@]12Cc3c(ccc4ccccc34)[C@H](O1)c1c(cc(C)oc1=O)O2 | 5%[8.59 µM] | 34%[8.59 µM]
